Test results taken from article PMC4336329 (PLoS ONE, 2015).
The campaign covered roughly 310,000 compounds. About 14,000 (4.5%) showed an effect of 50% or more. Effects have a minus sign here. For the sample, strong results were picked, then their nearest neighbours and some compounds at random.

Molecular target: human ether-à-go-go-related gene (hERG) potassium channel (human, UniProt Q12809)
Assay: primary screen, population patch clamp on CHO cells stably expressing hERG; higher = less effect of the substance
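Note: peak tail current of the secondary pulse compared with the same well before compound.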

Chain of human ether-à-go-go-related gene (hERG) potassium channel (Q12809 whole entry, looked up): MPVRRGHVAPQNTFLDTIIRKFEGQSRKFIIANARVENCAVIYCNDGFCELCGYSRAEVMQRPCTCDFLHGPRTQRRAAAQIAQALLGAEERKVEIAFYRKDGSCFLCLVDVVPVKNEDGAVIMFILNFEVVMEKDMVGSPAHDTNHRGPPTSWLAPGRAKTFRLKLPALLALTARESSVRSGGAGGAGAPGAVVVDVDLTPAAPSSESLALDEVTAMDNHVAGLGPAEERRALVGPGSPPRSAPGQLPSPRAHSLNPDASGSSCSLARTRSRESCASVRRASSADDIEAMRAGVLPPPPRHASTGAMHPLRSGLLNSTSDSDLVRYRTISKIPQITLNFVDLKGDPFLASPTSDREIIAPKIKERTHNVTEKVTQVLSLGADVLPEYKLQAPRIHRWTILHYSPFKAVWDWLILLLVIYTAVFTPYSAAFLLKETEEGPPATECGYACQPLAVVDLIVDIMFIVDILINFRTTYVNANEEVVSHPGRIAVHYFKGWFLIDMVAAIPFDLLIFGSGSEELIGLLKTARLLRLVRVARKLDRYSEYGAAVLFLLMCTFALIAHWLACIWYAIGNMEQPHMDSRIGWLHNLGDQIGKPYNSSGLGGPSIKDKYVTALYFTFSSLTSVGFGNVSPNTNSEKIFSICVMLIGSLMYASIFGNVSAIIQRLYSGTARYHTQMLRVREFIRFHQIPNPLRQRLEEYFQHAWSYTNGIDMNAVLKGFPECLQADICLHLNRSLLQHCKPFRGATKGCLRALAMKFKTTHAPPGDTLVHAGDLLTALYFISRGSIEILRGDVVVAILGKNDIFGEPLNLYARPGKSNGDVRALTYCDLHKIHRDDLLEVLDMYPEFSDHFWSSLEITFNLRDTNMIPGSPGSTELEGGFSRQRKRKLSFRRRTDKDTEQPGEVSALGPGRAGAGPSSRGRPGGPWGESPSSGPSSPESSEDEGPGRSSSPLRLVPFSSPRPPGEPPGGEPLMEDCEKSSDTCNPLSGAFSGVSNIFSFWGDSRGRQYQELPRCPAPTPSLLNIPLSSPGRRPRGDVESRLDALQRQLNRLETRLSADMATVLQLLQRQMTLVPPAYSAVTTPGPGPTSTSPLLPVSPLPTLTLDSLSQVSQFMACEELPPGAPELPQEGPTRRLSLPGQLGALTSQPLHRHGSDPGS

Row | Compound | hERG current change (%, negative = inhibition) at 10uM [%]
1 | Cc1ccc(F)cc1NC(=O)CN1CCN(Cc2ccccc2)CC1 | -63.2
2 | Cn1c(CCc2ccccc2)nnc1SCC(N)=O | 15.3
3 | CCCn1c2c(c(=N)c3c1CCC3)CCCC2.I | 6.05
4 | CCNC(=O)O/N=C(\C)c1sc(-c2ccccc2)nc1C | -11.2
5 | COC(=O)Cn1c(=NC(=O)c2ccc(Cl)s2)sc2cc(F)ccc21 | 20
6 | CN1CCN(c2ccc(NC(=O)CSc3ccccc3)cc2F)CC1 | -68.4
7 | O=C(COc1ccccc1)Nc1nonc1NC(=O)COc1ccccc1 | -12.8
8 | CCCn1cc(CN2CCC(Cc3ccccc3)(C(=O)OCC)CC2)c(C)n1 | -60.4
9 | CN(C)c1ccc(NC(=O)CSc2nnc(-c3ccco3)c(-c3ccco3)n2)cc1 | 6.58
10 | Cc1cc(C(=O)c2ccc3ccccc3c2)c(C)o1 | 2.09
11 | CCc1ccc(-c2cc(C(=O)Nn3cnnc3)c3ccccc3n2)cc1 | 10.7
12 | O=C(Nc1ccc(F)cc1)C1CCCN(S(=O)(=O)c2cccc3cccnc23)C1 (stereo not shown) | -49.3
13 | O=C(Cn1cnc2c(oc3ccccc32)c1=O)c1ccccc1 | 2.38
14 | O=C(N/N=C/c1ccncc1)c1ccc(COc2cccc3cccnc23)cc1 | -45.6
15 | CCOc1ccc(NC(=O)CSc2nc3ccccc3c(=O)n2CCNC(C)=O)cc1 | -6.93
16 | CCN(Cc1ccccc1)c1ccc(/C=N/NS(=O)(=O)c2cccc([N+](=O)[O-])c2)cc1 | 10.3
17 | O=C(CSc1ccc(Cl)cc1)Nc1ccccc1N1CCN(C(=O)c2ccccc2)CC1 | -14.9
18 | CCOC(=O)C1CCCN(CCC(=O)Nc2cc(C)cc(C)c2)C1 (stereo not shown) | -58.4
19 | CCOC(=O)N1CCN(S(=O)(=O)c2ccc(C(=O)N(CCCN(C)C)c3nc4cc(OC)ccc4s3)cc2)CC1.Cl | -56.2
20 | O=C(Nc1ccccn1)C1CCCN(c2ncnc3c2nc2n3CCCCC2)C1 (stereo not shown) | -34.8
21 | CCC/C(=N\NC(=O)c1cccc(C)c1)c1ccccc1 | 2.17
22 | COc1cccc(-c2nc(CS(=O)(=O)CC(=O)Nc3cc(F)ccc3F)c(C)o2)c1 | 8.16
23 | Cc1cc(Cl)c(S(=O)(=O)N2CCN(c3ccccn3)CC2)cc1OCC(N)=O | 17.6
24 | C=CCC(CC=C)(C(=O)O)c1ccccc1 | -8.46
25 | CCOC(=O)c1ccc(CNC(=O)c2cc(COc3ccccc3SC)on2)o1 | 1.07

Row | Compound | hERG current change (%, negative = inhibition) at 10uM [%]
26 | CCCn1c2ccccc2c2nnc(SCC(=O)Nc3cc(C)on3)nc21 | -0.11
27 | Cc1cc2nc3n(c2cc1C)CC1CC(C(=O)NCC2CC2)N(C)C31 (stereo not shown) | -1.83
28 | COc1ccc(C2c3ccc(O)cc3Oc3ncn(CCCO)c(=N)c32)cc1 (stereo not shown) | -22.8
29 | Cc1nc(=S)c2c([nH]1)-c1ccccc1CC21CCCCC1 | 10.8
30 | O=C(CN1CCN(c2ccc(O)cc2)CC1)Nc1ccc(SC(F)F)cc1 | -74.7
31 | Cc1cccc(OCc2n(CC(=O)OC3CC(C)CCC3C(C)C)c3ccccc3[n+]2C)c1.[Cl-] (stereo not shown) | -75
32 | O=C(CC1C(=O)NCCN1Cc1cccc(C(F)(F)F)c1)NCCc1cnccn1 (stereo not shown) | 7.22
33 | Cc1cccc(/C(N)=N/OC(=O)c2ccc(Br)o2)c1 | 11.7
34 | COc1cc2c3c(c1OC)C1(C=CC(=NO)C=C1)CC3N(C(C)=O)CC2 (stereo not shown) | 13.8
35 | CCN(CC)C(=O)Nc1ccc(C(=O)OC)cc1 | -1.77
36 | Cc1cc(C)cc(NC(=O)COC(=O)Cn2cnc3c2c(=O)n(C)c(=O)n3C)c1 | -41.1
37 | COc1ccccc1OCc1ccc(C(=O)N2CCCCC2)o1 | 2.22
38 | COc1ccc(NP(=O)(Nc2ccc(OC)cc2)Oc2ccccc2)cc1 | -13.9
39 | COc1ccc(NS(=O)(=O)c2ccc(NS(=O)(=O)c3cccs3)cc2)cc1 | 11.8
40 | O=[N+]([O-])c1ccc(Cc2ccncc2)cc1 | -26.9
41 | O=C(O)C12C[C@H]3C[C@@H](C1)CC(n1ncc(N4CCN(c5ccccc5)CC4)c(Cl)c1=O)(C3)C2 | 9.94
42 | CCOC(=O)c1oc2ccccc2c1CN1CC(C)OC(C)C1 (stereo not shown) | -0.576
43 | CCN(c1ccc(OC)cc1)S(=O)(=O)N1CCCC(C(=O)NCc2cccc(C)c2)C1 (stereo not shown) | -26.5
44 | COc1ccc(NC(=O)C/C(C)=N/NC(=O)c2cnccn2)cc1 | 15.5
45 | COc1c(Cl)cc(Cl)cc1C(=O)Nc1ccc(CN2CCOCC2)cc1 | 8.37
46 | Cc1c(NC(=O)CSc2ncnc3ccccc23)c(=O)n(-c2ccccc2)n1C | -38.8
47 | CSCCC(NC(=O)c1ccc(Cl)cc1Cl)C(=O)OC(C)C(=O)NCc1ccco1 (stereo not shown) | -51.8
48 | CCOC(=O)C(C)On1c(-c2ccccc2)nc2ccc([N+](=O)[O-])cc21 (stereo not shown) | -51.3
49 | COc1cc(Cl)c(C)cc1NC(=O)c1ccc2c(c1)OCO2 | 19
